Only some compounds are listed: those with a hit (about 2.6% of all), similar ones and a draw of the others.
A549 tox: kills or reduces viability of A549 cells in Nrf2 counter-screen; 390,000 compounds, 0.16% hits; Potency, µM (titrated, usually from 46 µM), for the others: at the highest dose activity change, negative = cytotoxicity, hits mostly inhibitors; A549 ARE-Fluc cells, CellTiter-Fluor viability, 18-24 h; further: potency means the concentration at half of the fitted maximal effect; on the % scale 0 is the no-effect control and ±100 the full control effect
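Cytotoxicity counterscreen: CellTiter-Fluor fluorescence was measured in A549 ARE_Fluc cells after 18-24 h of compound exposure in a concentration series. The subsequent BugLite luminescent read reports ARE-luciferase activity.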
AT treatment: candidate therapy for ataxia-telangiectasia. F2112 A-T fibroblasts, KAP-1 phosphorylation AlphaLISA; neocarzinostatin DNA damage 30 min before lysis. Potency, µM (top dose mostly 57.5 µM), inactives show top-dose activation, usual class: activators. 320,000 compounds, 0.19% hits; further: potency means the concentration at half of the fitted maximal effect; % of control where 0% means no effect; nearly all actives have a fitted effect of over 45% in size
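hTERT-immortalized A-T patient fibroblasts (F2112), 500 cells/well in OPTI-MEM, 1% FBS, got compounds for 60 min, then NCS for 30 min at 37C. Lysates were then assayed for phospho-KAP-1 by AlphaLISA (anti-pKAP1 donor, anti-KAP1 acceptor beads), 6 hr at 25C.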
CCT modulator: cytosolic chaperonin activity modulation; purified chaperonin ATPase assay, HTRF ADP detection, 30 min; activity change, % (test concentration not listed), hits read low; 360,000 compounds, 0.3% hits; in the data active means activity change below about -30%; further: on the % scale 0 is the no-effect control and ±100 the full control effect
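TRiC (40 or 20 nM final, by batch activity) in 30 mM Tris pH 7.4, 100 mM KCl, 5 mM MgCl2, 1 mM DTT was treated with compound at 76 uM single dose, then 10 uM ATP, 30 min at 37 °C. ADP was read by HTRF Transcreener.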
TCR activator: activates T cell receptor signaling. primary human leukocytes, anti-CD3, IL-2 HTRF, 48 h. Potency, µM (top dose mostly 9.22 µM), inactives show at the top dose activation of IL-2 secretion, usual class: activators. 330,000 tested, under 10 active; further: % of control where 0% means no effect
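Using a-CD3 beads without co-stimulation, primary human leukocytes were exposed to compounds for 48 hr. An HTRF IL-2 kit measured the cytokine, with europium-to-d2 energy transfer producing emission at 665nm upon 320nm excitation.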
Nrf2 block: inhibitors of Nrf2 signaling; A549 ARE-Fluc reporter, luciferase luminescence, 18-24 h; Potency, µM (titrated, usually from 46 µM), without a hit: at the top dose activity change, negative = inhibition, actives largely listed as inhibitors; 360,000 compounds, 2.1% hits; further: potency means the concentration at half of the fitted maximal effect; on the % scale 0 is the no-effect control and ±100 the full control effect; nearly all actives have a fitted effect of over 60% in size
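Cells were seeded and rested 2 h, then exposed to compounds for 18-24 h. CellTiter-Fluor was read first as a viability measure. BugLite was added 15 min before the final luminescent read of ARE-luciferase activity in A549 cells.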
Nrf2 ARE act: activates Nrf2 signaling; AID 624171; Potency, µM (highest dose often 46.1 µM), for the others: at the highest dose activation, actives largely listed as activators; 410,000 compounds, 0.31% hits; AREc32 ARE-luciferase reporter (MCF7-derived line), luminescence, 24 h; further: potency means the concentration at half of the fitted maximal effect; % of control where 0% means no effect; nearly all actives have a fitted effect of over 65% in size
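Nrf2 activation is followed as ARE-luciferase induction in the AREc32 line after one day of compound treatment; luminescence is read with Steady-Glo.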
The depositor's hits bear a star; ? = inconclusive; nt = no result given; [ ] = another dose, or the depositor's remark. Unless noted, the call rests on the fitted dose curve; in most records, active means well fitted curve in the direction sought with a large enough effect; inconclusive means small, poorly fitted or top-dose-only effect, or another doubt; inactive means no such curve, though single readings can be large; an effect the other way counts as inactive or inconclusive.

SMILES | A549 tox | AT treatment | CCT modulator | TCR activator | Nrf2 block | Nrf2 ARE act
Cc1nc(SCC(=O)Nc2ccc(S(=O)(=O)N3CCOCC3)cc2)c2c(C)c(C)sc2n1 | ? | 9% | -2 | 0% | 12µM* | 0%
CC(C)CCn1c(-c2nonc2N)nc2ccccc21 | -13% | ? | 0 | -5%[46.1 µM] | ? | 0%
O=C(c1cc(-c2ccco2)on1)N1CCCc2ccccc21 | 13% | -2% | 0 | -9% | ? | 11µM*
COc1cc(-c2ccc3ncnc(NCc4ccc(C)o4)c3c2)cc(OC)c1OC | -15% | nt | nt | nt | ? | nt
CN1CCN(C(=O)C2=C[C@H](c3csc4ccccc34)C[C@H](OCc3ccc(CO)cc3)O2)CC1 | -3% | -4% | -2 | -2% | 2% | -1%
COc1ccc(C2/C=C\CN(C(=O)C3CCCC3)CC(=O)N2Cc2ccc(F)cc2)cc1 (stereo not given) | -14% | 14µM* | 1 | -2% | -2% | 4%
O=C(COC(=O)c1cc[n+]([O-])cc1)Nc1ccc(Cl)cc1Cl | 2% | -4% | 0 | 2% | 12% | 2%
NC(=O)c1ccsc1NC(=O)COC(=O)Cc1cccc2ccccc12 | -17% | nt | 0 | 0% | 4.1µM* | 1%
Cc1ccc(NC2=C(Cl)C(=O)c3ccccc3C2=O)cc1 | ? | 5% | -1 | 0%[46.1 µM] | 23% | ?
COc1ccccc1CNC(=O)COC(=O)c1ccccn1 | -4% | 2% | -1 | -2% | 5% | 0%
CCCn1nnc(NCc2ccc(OCc3cccs3)c(OC)c2)n1 | nt | 1% | 1 | 2% | 8.2µM* | 0%
COc1ccc(NC(=O)CSc2nc(-c3ccc(F)cc3)[nH]c2-c2ccc(C)cc2)cc1OC | ? | nt | nt | nt | ? | 7%
COc1ccccc1NS(=O)(=O)c1ccc2oc(SCc3ccc(C#N)cc3)nc2c1 | -12% | 5% | 1 | -2%[46.1 µM] | 16µM* | 10%
CCc1nnc(NC(=O)c2cccc(C(=O)Nc3nnc(CC)s3)n2)s1 | ? | 1% | -1 | 5%[46.1 µM] | 0.26µM* | 4%
O=C(CSc1oc(-c2ccc(F)cc2)nc1S(=O)(=O)c1ccc(Cl)cc1)c1ccccc1 | -5% | nt | nt | nt | -2%[9.27 µM] | -1%
COc1ccc(OCCn2c(C)nc3ccccc32)cc1 | nt | nt | 1 | nt | nt | 3%
O=C(N/N=C/c1ccc([N+](=O)[O-])o1)C1CCCC1 | ? | 15% | 1 | 0% | 16µM* | -1%
CC(=O)N1CC2(NC(=O)c3ccccc3N2)c2ccccc21 (stereo not given) | 0% | 4% | -6 | 1% | -5% | 0%
CCN(C(=O)c1cc(S(=O)(=O)N2CCc3ccccc32)cn1C)c1cccc(C)c1 | ? | nt | nt | nt | ? | -1%
O=[N+]([O-])c1ccccc1S(=O)(=O)N1CCN(c2nc(-c3cccs3)nc3ccccc23)CC1 | 2% | nt | nt | nt | -20% | nt
COc1ccccc1/C=C/C(=O)Nc1ccc(S(=O)(=O)Nc2cc(C)nc(C)n2)cc1 | 1% | 3% | -3 | 0% | -26% | 2%
CSc1ccc(CN(C)Cc2cc(=O)oc3c(C)c(C)ccc23)cc1 | 9% | 3% | -5 | 0% | ? | 0%
Cc1ccc(C(=O)N2N=C(c3cccc(NS(C)(=O)=O)c3)CC2c2cccs2)cc1 (stereo not given) | 0% | -7% | -1 | 3% | 23µM* | 14%
CCCCCCc1cc2cc(S(=O)(=O)c3ccc(F)c(Cl)c3)c(=O)oc2cc1O | ? | 28µM* | -1 | -1%[46.1 µM] | ? | 0%
O=C(c1ccc(S(=O)(=O)Cc2cc(F)ccc2F)c([N+](=O)[O-])c1)N1CCOCC1 | nt | nt | -2 | nt | nt | 13µM*
SMILES | A549 tox | AT treatment | CCT modulator | TCR activator | Nrf2 block | Nrf2 ARE act
COc1ccc(CC2(CO)CCN(CC3=Cc4cc(Cl)ccc4OC3)CC2)cc1 | -23% | 1% | 1 | 6% | 13µM* | 2%
COc1cc(CCC(=O)OCC(=O)Nc2cccc(S(=O)(=O)N(C)C)c2)cc(OC)c1OC | 7% | 8% | 1 | -3%[46.1 µM] | -1% | -1%
CC(C)(C)C(=O)NC(=S)NNC(=O)c1ccc(Cl)cc1Cl | ? | -2% | 0 | 1% | 8.2µM* | 0%
Cc1ccc(CNC(=O)c2cnn(-c3cccc(C)c3)c2C2CCN(C(=O)OC(C)(C)C)CC2)cc1 | -27% | nt | nt | nt | 18µM* | 0%
CCCCN(CCCC)CCNC(=O)c1cc(-c2cccnc2)nc2ccc(S(=O)(=O)N3CCC(C)CC3)cc12 | 8% | nt | nt | nt | nt | -1%
Cc1ccc(C)c(NC(=O)Cn2c(=O)n(CC3CCCO3)c(=O)c3ccccc32)c1 (stereo not given) | -8% | nt | nt | nt | 20% | 0%
C=Cc1ccc(Cn2c(C(=O)O)c(CNC3CCCCC3)c3ccc(OC)cc32)cc1 | ? | nt | nt | nt | ? | 3%
CCn1ccc2cc(S(=O)(=O)N3CCC(C(=O)NCc4cccc(C)c4)CC3)ccc21 | 0% | nt | nt | nt | nt | 3%
CCOC(=O)c1ccccc1NC(=O)N(Cc1ccc(C)cc1)Cc1cccn1-c1nnc(N2CCCC2=O)s1 | 1% | nt | nt | nt | 8% | 0%
CNC(=O)/C(C#N)=C/c1ccc(-c2nc3ccccc3s2)o1 | -9% | 3% | -3 | -117% | 6% | 8%
O=C(NCC1CCCO1)c1ccc([N+](=O)[O-])o1 (stereo not given) | -7% | 1% | -1 | -2% | 0% | 10µM*
CCOC(=O)Cc1ccc(NC(=O)N(C(C)C)C2CCN(C(C)=O)CC2)cc1 | 8% | nt | nt | nt | 5% | -1%
COc1ccc(-c2sc3ccccc3c2C#CC2(O)CCCCC2)cc1 | -1% | 32µM* | 0 | 2% | -7% | 5%
CCN(CC(=O)Nc1ccccc1C(F)(F)F)C(=O)c1ccc(N2CCCC2=O)cc1 | 8% | -5% | -6 | 7% | 3% | -1%
CCOc1ccccc1N1CC(C(=O)Nc2ccc(S(=O)(=O)N3CCCCC3)cc2)CC1=O (stereo not given) | 6% | -3% | 1 | nt | ? | 0%
O=[N+]([O-])c1c(NCCO)cc(N2CCC3(CC2)OCCO3)c2nonc12 | 9.2µM* | -4% | 3 | -7%[46.1 µM] | -18% | 0%
O=C(N/N=C/c1cccc(Oc2ccccc2)c1)c1cccc(Br)c1 | 0%[1.84 µM] | -1% | -1 | nt | 18µM* | 3%
Cc1nc2ccccc2c2oc(C(=O)Nc3ccc(C(C)C)cc3)cc12 | ? | 3% | 0 | 2% | 15µM* | -1%
Nc1c(C(=O)c2ccc(Br)s2)oc2ccccc12 | -2% | -5% | 0 | nt | -32% | 3.2µM*
